This note sets out measurements from PubChem BioAssay (NCI).

Experiment [1] can be described thus: NCI Yeast Anticancer Drug Screen. Data for the rad50 strain (AID 155).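 Also: 0% = growth of vehicle-only cultures of the same strain.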 Particulars: S. cerevisiae rad50 strain growth inhibition; at 50.0 µM; active compounds read high. In outline: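 Inhibition values express reduced yeast growth in compound-treated cultures relative to vehicle-treated controls.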
Experiment [2] in a line: NCI Yeast Anticancer Drug Screen. Data for the mec2-1 strain (AID 157). The following applies: S. cerevisiae mec2-1 strain, at 50.0 µM, active compounds read high. In outline:
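Test agents were screened against the mec2-1 yeast strain, with defined DNA repair or cell cycle alteration. Growth was scored as inhibition against vehicle-only controls.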

The nature of experiment [3]: NCI Yeast Anticancer Drug Screen. Data for the sgs1 mgt1 strain (AID 161).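 Also: 0% = growth of cultures given vehicle only.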 The following applies: S. cerevisiae sgs1 mgt1 strain, at 50.0 µM, active compounds read high. The method in brief: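 Read-out: growth inhibition vs vehicle controls. Cells: mutant yeast strain deficient in DNA damage repair.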
The nature of experiment [4]: NCI Yeast Anticancer Drug Screen. Data for the cln2 rad14 strain (AID 165).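 Also: 0% = growth equal to vehicle treated cultures.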 Particulars: S. cerevisiae cln2 rad14 strain, at 50.0 µM, active compounds read high. In outline: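 Growth of compound-exposed yeast (cln2 rad14 genotype) measured and expressed as inhibition relative to vehicle.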
A short description of experiment [5]: NCI Yeast Anticancer Drug Screen. Data for the bub3 strain (AID 167). The following applies: S. cerevisiae bub3 mutant strain, at 50.0 µM, active compounds read high. In outline:
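Steps: expose the mutant yeast strain to compound; grow alongside vehicle-treated cultures; measure growth; express inhibition against the vehicle cultures.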

Experiment [6] can be described thus: NCI Yeast Anticancer Drug Screen. Data for the mlh1 rad18 strain (AID 175). Particulars: S. cerevisiae mlh1 rad18 strain growth inhibition; at 50.0 µM; active compounds read high. In outline: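 In this whole-cell yeast screen, a strain with altered DNA damage repair is challenged with compound, and its growth is measured against matched vehicle-treated controls.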

This is part of a sample that, as a whole, favours compounds with a hit. Of some 79,000 tested, about 15% had one in any assay. Unmarked numbers belong to inactive results. The source made the active and inactive calls. Rule as the data show it: active = growth inhibition above about 70%; inactive = the rest.

For `O=S(=O)(O)c1ccc([Se][Se]c2ccc(S(=O)(=O)O)cc2)cc1`, the growth inhibition in experiment [1] was 5.8%; in experiment [2] it was -12.9%; in experiment [3], -18.1%; in experiment [4] it was -33.5%; in experiment [5], -19.2%; in experiment [6], -17.4%.

For `C[C@@H]1C[C@@H]2c3cccc4c3c(cn4CO)C[C@H]2N(C)C1`, the growth inhibition was 8.55% in experiment [1]; -24.6% in experiment [2]; 28.6% in experiment [3]; 3.4% in experiment [4]; 0.55% in experiment [5]; 8.15% in experiment [6].

Take `O=C(CC(O)C(Cl)(Cl)Cl)CC(O)C(Cl)(Cl)Cl` (stereo not given): the growth inhibition in experiment [1] is 15%; in experiment [2], -0.7%; in experiment [3] it was 10.2%; in experiment [4], 18%; in experiment [5], 20.4%; in experiment [6], 13.4%.

Consider `COC1C(OC(=O)/C=C/C=C/C=C/C=C\C(=O)O)CCC2(CO2)C1C1(C)OC1CC=C(C)C` (stereo not given), for which the growth inhibition in experiment [1] was 9.95%; in experiment [2], -1%; in experiment [3], -19.3%; in experiment [4], 0.95%; in experiment [5], -8.7%; in experiment [6], 24.1%.

As for `CC(C)(C)Nc1ccccc1.[C-]#[O+].[C-]#[O+].[C-]#[O+].[Cr]`, the growth inhibition is -7.75% in experiment [1]; -2.3% in experiment [2]; -0.55% in experiment [3]; 10.3% in experiment [4]; 28.4% in experiment [5]; 6.3% in experiment [6].

For the molecule `O=C(O)c1cccc([As]=[As]c2cccc(C(=O)O)c2)c1` (stereo not given), the growth inhibition in experiment [1] was 8.4%; in experiment [2], -9.35%; in experiment [3] it was -8.75%; in experiment [4], 83.2% (active); in experiment [5], -65.3%; in experiment [6], 1%.

With `CC1(c2cccc(N(CCCl)CCCl)c2)NC(=O)NC1=O` (stereo not given), the growth inhibition is 25.1% in experiment [1]; 27.4% in experiment [2]; 13.2% in experiment [3]; 3.9% in experiment [4]; 19.9% in experiment [5]; 40.4% in experiment [6].

For `C=C1C(=O)OC2/C=C(\C)CC/C=C(/C)CC(OC(=O)/C(=C/CO)CO)C12` (stereo not given), the growth inhibition is 6.3% in experiment [1]; -11.6% in experiment [2]; 14.7% in experiment [3]; 13% in experiment [4]; -6% in experiment [5]; -54.7% in experiment [6].

As for `O=[N+]([O-])c1cccc(N=Nc2ccc(N(CCCl)CCCl)cc2)c1`, the growth inhibition is -23.4% in experiment [1]; 0.6% in experiment [2]; -2.55% in experiment [3]; -27.2% in experiment [4]; 4.65% in experiment [5]; 11.6% in experiment [6].

For the molecule `COc1ccc(NC(=O)COc2cccc(Cl)c2)cc1S(=O)(=O)F`, the growth inhibition in experiment [1] is 3.95%; in experiment [2], 32.1%; in experiment [3], 14.4%; in experiment [4], -2.65%; in experiment [5] it was 30.1%; in experiment [6] it was 1.15%.

`Cc1cc(C)c(CCl)cc1CCl`: the growth inhibition in experiment [1] is 16.2%; in experiment [2] it was -5.75%; in experiment [3] it was 26.4%; in experiment [4] it was -7%; in experiment [5], -7.15%; in experiment [6] it was 27.8%.

For the molecule `CC(=O)c1c(O)c(C)c(O)c(Cc2c(O)c3c(c(C(=O)/C=C/c4ccccc4)c2O)OC(C)(C)C=C3)c1O`, the growth inhibition in experiment [1] was 23.9%; in experiment [2], 29.8%; in experiment [3] it was 49.1%; in experiment [4] it was 17.7%; in experiment [5], 39.8%; in experiment [6] it was 14.5%.

For `CCC(=O)C(CC(C)[N+](C)(C)C)(c1ccccc1)c1ccccc1` (stereo not given), the growth inhibition in experiment [1] is -3.05%; in experiment [2], -4.95%; in experiment [3], -4.6%; in experiment [4] it was 3.35%; in experiment [5] it was -18.5%; in experiment [6], 6.5%.

With `CS(=O)(=O)C(Cl)Cl`, the growth inhibition in experiment [1] was -1.5%; in experiment [2], -4.75%; in experiment [3], 0.75%; in experiment [4], -2.45%; in experiment [5], 6.3%; in experiment [6], 19.8%.

On to `CCN(CC)C1CCCCC1`, for which the growth inhibition is 19.8% in experiment [1]; 16.1% in experiment [2]; -0.9% in experiment [3]; -35.7% in experiment [4]; -0.9% in experiment [5]; 11.2% in experiment [6].

As for `CP1(=S)CCC2=C1CCc1cc(O)ccc12` (stereo not given), the growth inhibition in experiment [1] was 14.4%; in experiment [2], -31.8%; in experiment [3] it was 0.4%; in experiment [4], -29.8%; in experiment [5], -3.65%; in experiment [6] it was 21.4%.

Regarding `O=C1Nc2ccccc2C12CNCS2` (stereo not given), the growth inhibition in experiment [1] is 5.7%; in experiment [2], 4.55%; in experiment [3] it was -8.6%; in experiment [4], -23.4%; in experiment [5] it was -12.8%; in experiment [6], 8.2%.

As to `CCC(=O)OC1(c2ccccc2)CCN(CCC(O)c2ccccc2)CC1C` (stereo not given), the growth inhibition in experiment [1] was -14.9%; in experiment [2] it was -1.45%; in experiment [3] it was 1.45%; in experiment [4] it was -34.9%; in experiment [5], 1.1%; in experiment [6], 6.2%.

On to `COc1cc2c(c(OC)c1O)-c1ccc(OC)c(=O)cc1[C@@H](NC(=O)C(F)(F)F)CC2`, for which the growth inhibition in experiment [1] is 14.5%; in experiment [2], 28.3%; in experiment [3], -3.25%; in experiment [4] it was 15.7%; in experiment [5] it was 7.9%; in experiment [6], 11.3%.

As for `CCC(=O)[O-].CCC(=O)[O-].N.N.N.N.[Co+3].[O-][Cl+3]([O-])([O-])[O-]`, the growth inhibition in experiment [1] is -9.55%; in experiment [2], -1.6%; in experiment [3], -9.1%; in experiment [4], 17.9%; in experiment [5], 2.05%; in experiment [6] it was -12.2%.
